# Source: PubChem BioAssay (NCATS)
# Results filed as inconclusive are left out. Unmarked numbers belong to inactive results. Active and inactive are the calls of the source. Calls come from the whole dose curve; as a rule, active = well fitted curve in the direction sought with a large enough effect; inconclusive = small, poorly fitted or top-dose-only effect, or another doubt; inactive = no such curve, though single readings can be large; an effect the other way counts as inactive or inconclusive.
# Columns and labels:
# [1] = test system: Zika virus NS2B-NS3 protease (linked construct); assay: Confirmatory screen NINDS AMC qHTS for Zika virus inhibitors (AID 1347152); note: potency is the fitted concentration of half-maximal effect; nearly all actives have a fitted effect of over 70% in size
# Procedure, shortened: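 Enzyme (1 nM, linked construct) was preincubated with compound for 15 minutes at room temperature in 10 mM Tris-HCl pH 8.0 with 0.01% Tween 20. Bz-Nle-Lys-Arg-Arg-AMC was then added to 10 microM, and AMC fluorescence was recorded immediately and after 15 minutes.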
# [2] = test system: Zika virus NS2B-NS3 protease (unlinked complex); assay: Confirmatory screen GU AMC qHTS for Zika virus inhibitors (AID 1347153); note: potency is the fitted concentration of half-maximal effect; nearly all actives have a fitted effect of over 70% in size
# Procedure, shortened: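 Unlinked enzyme 25 nM, Tris pH 8.0/0.01% Tween 20; cpd 15 min RT, dark; + AMC substrate 10 µM (Km 18.3 µM); 340/450 nm read at t0 and 15 min; % inhibition → 4-param fit.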
# [3] = Confirmatory screen GU Rhodamine qHTS for Zika virus inhibitors qHTS (AID 1347157); note: nearly all actives have a fitted effect of over 70% in size; note: potency is the fitted concentration of half-maximal effect
# Procedure, shortened: (§1)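 Unlinked NS2B/NS3, 25 nM; Rhod110 peptide, 1.5 microM; compounds, up to 114 microM. Reaction run 15 min at RT in 10 mM Tris-HCl pH 8.0, 0.01% Tween 20; kinetic fluorescence change fitted with a 4-parameter Hill model.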
# [4] = test system: Zika virus NS2B-NS3 protease (unlinked complex); assay: Primary screen GU Rhodamine qHTS for Zika virus inhibitors: Unlinked NS2B-NS3 protease assay (AID 1347159); note: nearly all actives have a fitted effect of over 60% in size; note: potency is the fitted concentration of half-maximal effect
# Procedure, shortened: as §1
# [5] = test system: Zika virus NS2B-NS3 protease (linked construct); assay: Primary screen NINDS Rhodamine qHTS for Zika virus inhibitors (AID 1347160); note: nearly all actives have a fitted effect of over 55% in size; note: potency is the fitted concentration of half-maximal effect
# Procedure, shortened: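 Single-chain NS2B-NS3 protease, 25 nM, pH 8.0; compounds preincubated 15 min. Activity: Rhodamine110 release from 1.5 microM substrate over 15 min, room temperature, data fitted to 4-parameter Hill.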
# [6] = Confirmatory screen NINDS Rhodamine qHTS for Zika virus inhibitors (AID 1347161); note: nearly all actives have a fitted effect of over 60% in size; note: potency is the fitted concentration of half-maximal effect
# Procedure, shortened: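 Purified NS2B-NS3 protease with the NS2B hydrophilic domain joined by a flexible linker (25 nM) in 10 mM Tris-HCl pH 8.0, 0.01% Tween 20, preincubated 15 min at RT with compound; Rhodamine110 peptide substrate 1.5 µM; fluorescence change over 15 min; 4-parameter Hill fit.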
# [7] = test system: Zika virus NS2B-NS3 protease (linked); assay: 384 well plate NINDS AMC confirmatory qHTS for Zika virus inhibitors (AID 1347163); note: nearly all actives have a fitted effect of over 50% in size; note: potency is the fitted concentration of half-maximal effect
# Procedure, shortened: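 Enzyme (5, 30 or 60 nM final) first met test compounds for ~15 min. The AMC-tagged peptide Ac-VKTGKR-AMC followed at 30 microM. Fluorescence was then recorded at 25 min and scaled against no-enzyme and no-inhibitor wells.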
# [8] = test system: Zika virus NS2B-NS3 protease (linked construct); assay: 384 well plate NINDS Rhodamine confirmatory qHTS for Zika virus inhibitors (AID 1347164);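 note: fluorescence from protease cleavage of Ac-LKRR-rhodamine 110 substrate; nearly all actives have a fitted effect of over 65% in size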; note: potency is the fitted concentration of half-maximal effect
# Procedure, shortened: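 Enzyme (final 5/30/60 nM) + cpd (DMSO), ~15 min; add Ac-LKRR-Rd 10 microM final; 25 min RT, dark; FI ex 485/em 538; normalized to no-enzyme, no-inhibitor ctrls; aprotinin intraplate ctrl.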
# [9] = HepG2 cells viability qHTS for Zika virus inhibitors (AID 1347168)
# Procedure, shortened: (§2)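 To flag cytotoxic protease inhibitors, viability is measured by ATP-dependent luminescence (CellTiter Glo) after cells attached overnight receive compound for 24 to 48 hours in DMEM with 4% FBS.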
# [10] = Tertiary RLuc qRT-PCR qHTS assay for Zika virus inhibitors (AID 1347169); note: nearly all actives have a fitted effect of over 55% in size; note: potency is the fitted concentration of half-maximal effect
# Procedure, shortened: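 Vero, 1,000 cells/well, o/n 37 C; cpd pinned in DMSO; ZIKV-RLuc Cambodian, MOI 1-2, 48-72 h 37 C; live-cell RLuc substrate, lum read at 1-1.5 h.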
# [11] = test system: Zika virus NS2B-NS3 protease; assay: Primary screen GU AMC qHTS for Zika virus inhibitors (AID 1347154); note: nearly all actives have a fitted effect of over 70% in size
# Procedure, shortened: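 Unlinked Zika NS2B hydrophilic domain/NS3 protease domain noncovalent complex (25 nM final) in 10 mM Tris-HCl pH 8.0, 0.01% Tween 20, with AMC peptide substrate. Fluorescence (ex 340, em 450 nm) change over 15 min, room temperature; percent inhibition fitted to 4-parameter Hill equation.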
# [12] = ZIKV-mCherry secondary qHTS for Zika virus inhibitors (AID 1347158); note: top concentration of the series differs between compounds
# Procedure, shortened: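 Read-out is percent infection: mCherry-positive Vero cells (nuclear-proximal intensity >450 RFU, 3 SD above negative controls) counted by high-content imaging of Hoechst-stained, PFA-fixed wells after 48-72 h with ZIKV-mCherry at MOI 1 and compound.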
# [13] = Vero cells viability qHTS for Zika virus inhibitors (AID 1347167)
# Procedure, shortened: as §2
smiles,measurement,setting,value
O=C(O)/C=C/c1ccc(-c2ccc(O)c(C34CC5CC(CC(C5)C3)C4)c2)cc1,Potency,[1],35 µM (active)
same,Potency,[2],44.1 µM (active)
same,Potency,[3],1.11 µM (active)
same,Potency,[4],2.24 µM (active)
same,Potency,[5],2.24 µM (active)
same,Potency,[6],1.24 µM (active)
same,Potency,[7],inactive
same,Potency,[8],3.55 µM (active)
same,outcome,[9],inactive
same,Potency,[10],0.415 µM (active)
Nc1ccccc1N,Potency,[11],inactive
C#CCN(Cc1cc2c(=O)[nH]c(C)nc2cc1Br)c1ccc(C(=O)NCc2cccnc2)cc1,Potency,[3],44.1 µM (active)
same,Potency,[4],39.8 µM (active)
same,Potency,[5],inactive
same,Potency,[6],31.2 µM (active)
O=C(O)Cc1ccc2oc(-c3ccc(NC(=O)/C=C/c4ccc(Br)cc4)c(F)c3)nc2c1,Potency,[1],15.6 µM (active)
same,Potency,[2],13.9 µM (active)
same,Potency,[3],3.12 µM (active)
same,Potency,[12],inactive
same,Potency,[4],3.16 µM (active)
same,Potency,[6],2.21 µM (active)
same,Potency,[7],inactive
same,Potency,[8],inactive
same,outcome,[13],inactive
same,outcome,[9],inactive
same,Potency,[10],inactive
COc1ccc(C(=O)C2CCN(CC(=O)N(Cc3nc4c(c(=O)[nH]3)COCC4)CC3CC3)CC2)cc1,Potency,[3],inactive
same,Potency,[4],inactive
same,Potency,[6],inactive
O=C(O)c1c(O)c(-c2ccccc2)nc2ccccc12,Potency,[11],inactive
CC(C)CCC1(O)C(=O)C(C)(C)C(O[C@@H]2O[C@H](CO)[C@@H](O)[C@H](O)[C@H]2O)C(C)(C)C1O (stereo not given in full),Potency,[4],35.5 µM (active)
CC1=C(C(=O)OCc2ccccc2)C(c2ccc(-c3ccccc3)cc2)NC(=O)N1CCCCCC(=O)O (stereo not given),Potency,[1],22.1 µM (active)
same,Potency,[2],31.2 µM (active)
same,Potency,[3],2.48 µM (active)
same,Potency,[4],3.16 µM (active)
same,Potency,[5],7.94 µM (active)
same,Potency,[6],2.48 µM (active)
same,Potency,[7],3.55 µM (active)
same,Potency,[8],0.631 µM (active)
same,outcome,[13],inactive
same,outcome,[9],inactive
same,Potency,[10],23.4 µM (active)
CCCC(=O)O[C@@H]1[C@@H]2[C@@H](OC(C)=O)[C@]3(C)C(=O)[C@H]4[C@@H](OC(C)=O)C(C)(C)C[C@H]4[C@]3(C)C(=O)[C@@]2(OC(C)=O)C[C@@H]1C,Potency,[4],inactive
O=C(/C=C/c1ccc(O)cc1)OC1[C@H](O)CC(O)(C(=O)O)C[C@H]1O (stereo not given in full),Potency,[4],inactive
CCc1c(-c2ccccc2)c(-c2ccccc2)nn1-c1ccccc1-c1cccc(OCC(=O)O)c1,Potency,[1],13.9 µM (active)
same,Potency,[2],27.8 µM (active)
same,Potency,[3],3.12 µM (active)
same,Potency,[4],6.31 µM (active)
same,Potency,[5],3.55 µM (active)
same,Potency,[6],3.12 µM (active)
same,Potency,[7],3.98 µM (active)
same,Potency,[8],2.51 µM (active)
same,outcome,[13],inactive
same,outcome,[9],inactive
COc1cc(Nc2nc3ccccc3nc2NS(=O)(=O)c2ccc(NC(=O)c3ccc(OC)c(C)c3)cc2)cc(OC)c1,Potency,[1],12.4 µM (active)
same,Potency,[2],11.1 µM (active)
same,Potency,[3],3.12 µM (active)
same,Potency,[4],2.82 µM (active)
same,Potency,[5],8.91 µM (active)
same,Potency,[6],2.78 µM (active)
same,Potency,[7],inactive
same,Potency,[8],22.4 µM (active)
same,outcome,[13],inactive
same,outcome,[9],inactive
COc1cc(O)c([C@@H](CC(=O)N2CC(C)CC(C)C2)c2ccc3c(c2)OCO3)c(OC)c1 (stereo not given in full),Potency,[4],inactive
CC(C)(C)Nc1nc2cc(Cl)c(Cl)cc2nc1S(C)(=O)=O,Potency,[3],inactive
same,Potency,[4],89.1 µM (active)
same,Potency,[5],inactive
same,Potency,[6],inactive
same,Potency,[10],10.4 µM (active)
